Data: PubChem BioAssay (NCI)
This is part of a sample that, as a whole, favours compounds with a hit. Of some 83,000 tested, about 20% had one in any assay.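 Results are percent growth after 48 hours of single-concentration exposure. 100 means growth as in untreated cells, lower positive values show inhibition; negative values down to -100 show cell death.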 The source made the active and inactive calls. The calls were made as follows: active = growth percent below 10; inactive = the rest.

How the values were obtained:
Assay in all cases: NCI-60 one-dose screen, 48 h (100 = growth as untreated, 0 = no growth, -100 = all killed)
Settings in all cases: 10 µM unless noted
DU-145 prostate = system: DU-145 prostate
K-562 leukemia = system: K-562 leukemia
MALME-3M melanoma = system: MALME-3M melanoma
MDA-MB-231 breast = system: MDA-MB-231 breast
RXF 393 renal = system: RXF 393 renal
SF-268 CNS = system: SF-268 CNS
SF-295 CNS = system: SF-295 CNS
SF-539 CNS = system: SF-539 CNS
UACC-257 melanoma = system: UACC-257 melanoma
M14 melanoma = system: M14 melanoma

Measured: growth

CC[C@@]1(O)C(=O)OCc2c1cc1n(c2=O)Cc2c-1nc1ccccc1c2/C=N/OC(C)(C)C
inactive: MDA-MB-231 breast 24.2%
active: DU-145 prostate 6.82% | K-562 leukemia 7.64% | MALME-3M melanoma -15.3% | RXF 393 renal -47.5% | SF-268 CNS 2.41% | SF-295 CNS -1.63% | SF-539 CNS -24.4% | UACC-257 melanoma -44% | M14 melanoma -18%

O=C(Nc1ccc(-n2ccc3c(NC(=O)c4ccccc4)nccc32)cc1)c1cccc(C(F)(F)F)c1
inactive: DU-145 prostate 45.2% | K-562 leukemia 15.3% | MALME-3M melanoma 44.3% | MDA-MB-231 breast 51.4% | SF-268 CNS 26.9% | SF-295 CNS 11.3% | SF-539 CNS 16.8% | UACC-257 melanoma 44.4% | M14 melanoma 27.6%
active: RXF 393 renal -8.11%

CCN(CC)CCNc1ccc([N+](=O)[O-])c2sc3cc(Cl)ccc3c(=O)c12
active: K-562 leukemia 1.93% | MALME-3M melanoma -9.6% | RXF 393 renal -39.3%
inactive: DU-145 prostate 50.2% | MDA-MB-231 breast 22.6% | SF-268 CNS 52.4% | SF-295 CNS 43.9% | SF-539 CNS 34.5% | UACC-257 melanoma 71.5% | M14 melanoma 79.4%

C[C@H]1C=C(C[C@@H](O)CC#CC#CCCCCC[C@@H](O)[C@H]2CCC(=O)O2)C(=O)O1
inactive: DU-145 prostate 109% | K-562 leukemia 86.3% | MALME-3M melanoma 105% | MDA-MB-231 breast 96.4% | RXF 393 renal 103% | SF-268 CNS 110% | SF-295 CNS 106% | SF-539 CNS 93.1% | UACC-257 melanoma 91.8% | M14 melanoma 137%

O[C@@H]1CCO[C@H](c2ccc3ccccc3c2)C1
inactive: DU-145 prostate 102% | K-562 leukemia 98.3% | MALME-3M melanoma 96.7% | MDA-MB-231 breast 104% | RXF 393 renal 97% | SF-268 CNS 96.2% | SF-295 CNS 102% | SF-539 CNS 98.9% | UACC-257 melanoma 98.5% | M14 melanoma 101%

NC(=S)NNC1CCCCC1
inactive: DU-145 prostate 109% | K-562 leukemia 87.6% | MALME-3M melanoma 97.3% | MDA-MB-231 breast 92.1% | RXF 393 renal 107% | SF-268 CNS 97.4% | SF-295 CNS 96.4% | SF-539 CNS 96.4% | UACC-257 melanoma 80.1% | M14 melanoma 98.4%

COc1ccc(/C(Cl)=N/N=C(\Cl)c2cc(OC)c(OC)c(OC)c2)cc1OC(C)=O
inactive: DU-145 prostate 95.3% | K-562 leukemia 97.3% | MALME-3M melanoma 93.6% | MDA-MB-231 breast 97.8% | RXF 393 renal 101% | SF-268 CNS 95.3% | SF-295 CNS 102% | SF-539 CNS 93.3% | UACC-257 melanoma 84.6% | M14 melanoma 107%

S=C=NP1(N=C=S)=NP(N=C=S)(N=C=S)=NP(N=C=S)(N=C=S)=NP(N=C=S)(N=C=S)=N1 (stereo not given)
inactive: DU-145 prostate 113% | K-562 leukemia 86.4% | MALME-3M melanoma 91.4% | MDA-MB-231 breast 105% | RXF 393 renal 109% | SF-268 CNS 103% | SF-295 CNS 97.8% | SF-539 CNS 94.7% | UACC-257 melanoma 94.8% | M14 melanoma 93.4%

CCC1S/C(=N\N=C(/C)c2cccs2)N(c2ccccc2)C1=O (stereo not given)
inactive: DU-145 prostate 123% | K-562 leukemia 110% | MALME-3M melanoma 181% | MDA-MB-231 breast 97.7% | RXF 393 renal 97.3% | SF-268 CNS 89.3% | SF-295 CNS 123% | SF-539 CNS 124% | UACC-257 melanoma 97.5% | M14 melanoma 141%

COC(=O)c1ccc2c(c1)Oc1ccc(Cl)cc1-c1cc(C)nn1-2
inactive: DU-145 prostate 82.3% | K-562 leukemia 89.5% | MALME-3M melanoma 80% | MDA-MB-231 breast 60.7% | RXF 393 renal 91.8% | SF-268 CNS 80.5% | SF-295 CNS 24.6% | SF-539 CNS 68.4% | UACC-257 melanoma 108% | M14 melanoma 89%

O=C(O)c1cc2ccccc2cc1Nc1ccccc1
active: UACC-257 melanoma 4.2%
inactive: DU-145 prostate 113% | K-562 leukemia 98.3% | MALME-3M melanoma 111% | MDA-MB-231 breast 96.2% | RXF 393 renal 77.7% | SF-268 CNS 99.7% | SF-295 CNS 104% | SF-539 CNS 74.2% | M14 melanoma 96.7%

COc1cc(-c2nc3ccccc3s2)ccc1OCc1nc2n(n1)S(=O)(=O)c1ccccc1N2C
inactive: DU-145 prostate 87.7% | K-562 leukemia 71.1% | MALME-3M melanoma 39.4% | MDA-MB-231 breast 84.6% | RXF 393 renal 58.3% | SF-268 CNS 94.4% | SF-295 CNS 61.3% | SF-539 CNS 52.4% | UACC-257 melanoma 104% | M14 melanoma 76.8%

ClC1c2ccccc2CCc2ccccc21
inactive: DU-145 prostate 120% | K-562 leukemia 109% | MALME-3M melanoma 90.6% | MDA-MB-231 breast 104% | RXF 393 renal 111% | SF-268 CNS 99.3% | SF-295 CNS 106% | SF-539 CNS 95% | UACC-257 melanoma 88.8% | M14 melanoma 99.2%

CC1CCC(C(C)C)C(NN)C1 (stereo not given)
inactive: DU-145 prostate 109% | K-562 leukemia 92.2% | MALME-3M melanoma 112% | MDA-MB-231 breast 108% | RXF 393 renal 115% | SF-268 CNS 107% | SF-295 CNS 107% | SF-539 CNS 103% | UACC-257 melanoma 78.6% | M14 melanoma 102%

OC[C@@H](O)C(O[C@@H]1O[C@H](CO)[C@H](O)[C@H](O)[C@H]1O)[C@H](O)[C@@H](O)CO (stereo not given in full)
inactive: DU-145 prostate 111% | K-562 leukemia 104% | MALME-3M melanoma 97.6% | MDA-MB-231 breast 97.3% | RXF 393 renal 108% | SF-268 CNS 109% | SF-295 CNS 96.1% | SF-539 CNS 101% | UACC-257 melanoma 106% | M14 melanoma 99.9%

COc1cc(NS(=O)(=O)c2ccc(N)cc2)ncn1
inactive: DU-145 prostate 118% | K-562 leukemia 92.9% | MALME-3M melanoma 97.4% | MDA-MB-231 breast 94.7% | RXF 393 renal 112% | SF-268 CNS 109% | SF-295 CNS 102% | SF-539 CNS 112% | UACC-257 melanoma 106% | M14 melanoma 107%

O=c1nc(N2CCOCC2)oc2c(-c3cccc4ccccc34)cccc12
inactive: DU-145 prostate 97.7% | K-562 leukemia 90.1% | MALME-3M melanoma 75.2% | MDA-MB-231 breast 93.5% | RXF 393 renal 61.1% | SF-268 CNS 80.6% | SF-295 CNS 89.2% | SF-539 CNS 85% | UACC-257 melanoma 96.5% | M14 melanoma 93.2%

COc1cc(-c2nc3sc(C)cn3c2/C=C2\C(=O)Nc3ccccc32)c(Br)c(OC)c1OC
inactive: DU-145 prostate 46.9% | MALME-3M melanoma 26.3% | MDA-MB-231 breast 79.4% | RXF 393 renal 13.4% | SF-268 CNS 54.1% | SF-295 CNS 21.8% | SF-539 CNS 11.8% | UACC-257 melanoma 79.4% | M14 melanoma 22.2%
active: K-562 leukemia 9.97%

O=[N+]([O-])c1cccc2cc(S(=O)(=O)O)ccc12
inactive: DU-145 prostate 105% | K-562 leukemia 80.7% | MALME-3M melanoma 102% | MDA-MB-231 breast 105% | RXF 393 renal 122% | SF-268 CNS 104% | SF-295 CNS 104% | SF-539 CNS 99.4% | UACC-257 melanoma 91.9% | M14 melanoma 107%

CCc1ccc(C2=C/C(=C/c3ccc(Cl)cc3)C(=O)N2CCc2ccc(S(N)(=O)=O)cc2)cc1
inactive: DU-145 prostate 43.8% | K-562 leukemia 11% | MALME-3M melanoma 41.5% | MDA-MB-231 breast 43.8% | SF-268 CNS 45.6% | SF-295 CNS 25.9% | SF-539 CNS 56.1% | UACC-257 melanoma 39.4% | M14 melanoma 30.6%
active: RXF 393 renal 7.12%

CCC(CC(C)C)Nc1ccc(NC(CC)CC(C)C)cc1 (stereo not given)
inactive: DU-145 prostate 103% | MALME-3M melanoma 97.7% | MDA-MB-231 breast 93.1% | RXF 393 renal 96.5% | SF-268 CNS 72.2% | SF-295 CNS 95.3% | SF-539 CNS 107% | UACC-257 melanoma 92.4% | M14 melanoma 99.4%
active: K-562 leukemia -4.28%

OC(COc1ccccc1Cl)CN1CCN(c2ccc(Cl)cc2)CC1 (stereo not given)
inactive: DU-145 prostate 110% | K-562 leukemia 115% | MALME-3M melanoma 110% | MDA-MB-231 breast 103% | RXF 393 renal 94.3% | SF-268 CNS 104% | SF-295 CNS 97.9% | SF-539 CNS 90.6% | UACC-257 melanoma 109% | M14 melanoma 105%

O=[N+]([O-])c1cccc(C(c2ccccc2)c2ccccc2)c1
inactive: DU-145 prostate 110% | K-562 leukemia 73.7% | MALME-3M melanoma 97% | MDA-MB-231 breast 83.1% | RXF 393 renal 102% | SF-268 CNS 99.8% | SF-295 CNS 76.7% | SF-539 CNS 101% | UACC-257 melanoma 102% | M14 melanoma 97%

O=C(Nc1ccc(-n2ccc3c(NC(=O)c4ccccc4)nccc32)cc1)c1ccc(Cl)c(C(F)(F)F)c1
inactive: DU-145 prostate 23.6% | MALME-3M melanoma 57.9% | MDA-MB-231 breast 55.8% | RXF 393 renal 18.4% | SF-268 CNS 28.7% | SF-295 CNS 25.3% | SF-539 CNS 24.1% | UACC-257 melanoma 58.8% | M14 melanoma 31.5%
active: K-562 leukemia -31.6%

COc1ccccc1N1CCN(CCCOc2ccc(OCCCN3CCN(c4ccccc4OC)CC3)c(C(=O)c3cc(OC)c(OC)c(OC)c3)c2)CC1
inactive: DU-145 prostate 105% | K-562 leukemia 67.6% | MALME-3M melanoma 113% | MDA-MB-231 breast 113% | RXF 393 renal 126% | SF-268 CNS 110% | SF-295 CNS 109% | SF-539 CNS 107% | UACC-257 melanoma 107% | M14 melanoma 108%

Cc1ccc(/C=C2/C(=O)Nc3cc(Cl)c(-c4csc(N)n4)cc32)cc1
active: K-562 leukemia 9.97%
inactive: DU-145 prostate 87.5% | MALME-3M melanoma 80.4% | MDA-MB-231 breast 46.8% | RXF 393 renal 76.4% | SF-268 CNS 71.8% | SF-295 CNS 70.8% | SF-539 CNS 81.6% | UACC-257 melanoma 94.7% | M14 melanoma 52.9%

O=S1(=O)N(CCNc2nccc(-c3c(-c4cccc(O)c4)nc4sccn34)n2)CCN1Cc1ccccc1
inactive: DU-145 prostate 74.1% | K-562 leukemia 46.1% | MALME-3M melanoma 50.8% | MDA-MB-231 breast 52.6% | RXF 393 renal 68.6% | SF-268 CNS 86% | SF-295 CNS 62.8% | SF-539 CNS 63.9% | UACC-257 melanoma 37.2% | M14 melanoma 28.4%

O=C(Nc1ccc(-n2cc(-c3ccncc3)c(-c3ccc(O)c(Cl)c3)n2)cc1)Nc1cc(C(F)(F)F)cc(C(F)(F)F)c1
inactive: DU-145 prostate 80.6% | K-562 leukemia 57.6% | MALME-3M melanoma 92.1% | MDA-MB-231 breast 78.3% | RXF 393 renal 27% | SF-268 CNS 70.8% | SF-295 CNS 19.6% | SF-539 CNS 62.4% | UACC-257 melanoma 90.3% | M14 melanoma 55.6%
